Laboratory results reported in PubChem BioAssay AID504534 (National Center for Advancing Translational Sciences (NCATS), 2011).
Results filed as inconclusive are left out. A call without a number means that no potency is given here. Active and inactive are the calls of the source. Calls come from the whole dose curve; as a rule, active = well fitted curve in the direction sought with a large enough effect; inconclusive = small, poorly fitted or top-dose-only effect, or another doubt; inactive = no such curve, though single readings can be large or run the other way.

test: Secondary Assay for Inhibitors of Human Cdc-like kinase 4 (Clk4): HEK-293 Cell Viability Assay; conditions: HEK-293 viability, ATP luminescence (CellTiter-Glo), 24/48 h; series mostly up to 46.1 µM;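 note: cytotoxic hits lower the ATP light signal so activity reflects loss of viability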
Procedure, shortened: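 Cytotoxicity was measured as ATP luminescence (CellTiter-Glo) after 24 or 48 h compound exposure at 37 degrees C. HEK-293 cells in MEM with 10% FBS had been seeded 4 h earlier.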

**Q.** Which Potency does the source give for `Cc1cccc(CNc2ncnc3ccc(-c4ccoc4)cc23)c1` here?
**A.** Its Potency is “inactive”.

**Q.** Which Potency does the source give for `Cn1ccc2cc(-c3ccc4ncnc(NCc5ccc6c(c5)OCO6)c4c3)ccc21` here?
**A.** The Potency was “inactive”.

**Q.** For `Cn1ccc2cc(-c3ccc4ncnc(NCc5cccs5)c4c3)ccc21`, which Potency is on record?
**A.** The Potency was “inactive”.

**Q.** With `CCN(Cc1cccs1)c1ncnc2ccc(-c3ccc4c(c3)OCO4)cc12` as the compound, how does the Potency read?
**A.** The Potency was “inactive”.

**Q.** With `COc1cccc(-c2ccc3ncnc(NCc4cc(C)cs4)c3c2)c1` as the compound, how does the Potency read?
**A.** The Potency was “inactive”.

**Q.** For `CCNC(=O)c1ccc(-c2ccc3ncnc(NCCc4cnc[nH]4)c3c2)o1`, which Potency is on record?
**A.** The Potency was “inactive”.

**Q.** With `Cn1ccc2cc(-c3ccc4ncnc(NCc5cccc(F)c5)c4c3)ccc21` as the compound, how does the Potency read?
**A.** The Potency was “inactive”.

**Q.** For `Cc1cccc(CNc2ncnc3ccc(-c4cccc(Cl)c4)cc23)c1`, which Potency is on record?
**A.** The Potency was “inactive”.

**Q.** Which Potency does the source give for `Cc1nc(CNc2ncnc3ccc(-c4ccoc4C)cc23)cs1` here?
**A.** Its Potency is “inactive”.

**Q.** Which Potency does the source give for `O=C(O)c1ccc(-c2ccc3ncnc(NCc4nccs4)c3c2)o1` here?
**A.** The Potency was “inactive”.

**Q.** Which Potency does the source give for `CCOC(=O)c1ccoc1-c1ccc2ncnc(NCc3ncc[nH]3)c2c1` here?
**A.** Its Potency is “inactive”.

**Q.** Which Potency does the source give for `COc1cccc(-c2ccc3ncnc(NCc4ccc5c(c4)OCO5)c3c2)c1` here?
**A.** The Potency was “inactive”.

**Q.** With `c1c[nH]c(CNc2ncnc3ccc(-c4ccoc4)cc23)n1` as the compound, how does the Potency read?
**A.** The Potency was “inactive”.

**Q.** With `c1csc(CCNc2ncnc3ccc(-c4ccc5c(c4)OCO5)cc23)c1` as the compound, how does the Potency read?
**A.** The Potency was “inactive”.

**Q.** Which Potency does the source give for `CCCN(Cc1cccs1)c1ncnc2ccc(-c3ccc4c(c3)OCO4)cc12` here?
**A.** Its Potency is “inactive”.

**Q.** With `Cc1nc(CNc2ncnc3ccc(-c4sc(C)nc4C)cc23)cs1` as the compound, how does the Potency read?
**A.** The Potency was “inactive”.

**Q.** For `Clc1cccc(-c2ccc3ncnc(NCc4cccs4)c3c2)c1`, which Potency is on record?
**A.** The Potency was “inactive”.

**Q.** With `c1nc(N2CCC(N3CCCC3)CC2)c2cc(-c3ccc4c(c3)OCO4)ccc2n1` as the compound, how does the Potency read?
**A.** Its Potency is “inactive”.

**Q.** Which Potency does the source give for `Cc1ccc(CNc2ncnc3ccc(-c4ccoc4)cc23)o1` here?
**A.** The Potency was “inactive”.

**Q.** With `Clc1ccccc1-c1ccc2ncnc(NCc3cccs3)c2c1` as the compound, how does the Potency read?
**A.** The Potency was “inactive”.

**Q.** For `c1cncc(CNc2ncnc3ccc(-c4ccoc4)cc23)c1`, which Potency is on record?
**A.** Its Potency is “inactive”.

**Q.** With `Fc1cccc(CNc2ncnc3ccc(-c4cccnc4)cc23)c1` as the compound, how does the Potency read?
**A.** Its Potency is “inactive”.

**Q.** For `Clc1ccccc1-c1ccc2ncnc(NCc3ccc4c(c3)OCO4)c2c1`, which Potency is on record?
**A.** The Potency was “inactive”.

**Q.** Which Potency does the source give for `Cc1nc(C(C)N(C)c2ncnc3ccc(-c4ccc5c(c4)OCO5)cc23)cs1` (stereo unspecified) here?
**A.** Its Potency is “inactive”.

**Q.** With `Cc1csc(CNc2ncnc3ccc(-c4cccc(Cl)c4)cc23)c1` as the compound, how does the Potency read?
**A.** Its Potency is “inactive”.

**Q.** With `c1cncc(CNc2ncnc3ccc(-c4ccco4)cc23)c1` as the compound, how does the Potency read?
**A.** Its Potency is “inactive”.
